# Results published in PubChem BioAssay (NCATS).
# Records with an inconclusive call do not appear. A call without a number means that no potency is given here. The source made the active and inactive calls. Calls come from the whole dose curve; as a rule, active = well fitted curve in the direction sought with a large enough effect; inconclusive = small, poorly fitted or top-dose-only effect, or another doubt; inactive = no such curve, though single readings can be large; an effect the other way counts as inactive or inconclusive.
# Assays:
# [1] = P-glycoprotein substrates identified in KB-3-1 adenocarcinoma cell line, qHTS therapeutic library screen (AID 1346986); note: nearly all actives have a fitted effect of over 60% in size
# Method in brief: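 Cells seeded 500/well in DMEM/10% FCS; compounds pinned in dose-response; 72 h incubation; CellTiter-Glo added, 5 min, luminescence. KB-8-5-11 run ±tariquidar to test reversal of P-gp resistance.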
# [2] = P-glycoprotein substrates identified in KB-8-5-11 adenocarcinoma cell line, qHTS therapeutic library screen (AID 1346987); note: nearly all actives have a fitted effect of over 65% in size
# Method in brief: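 KB-8-5-11, a colchicine-selected P-gp-overexpressing KB-3-1 subline, was grown without colchicine for the assay. Cells were seeded at 500 cells/well, dosed in concentration-response and incubated 72 h at 37 degree C, 5% CO2. Viability was read by CellTiter-Glo luminescence.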
SMILES,Potency [1],Potency [2],outcome [1],outcome [2]
C/C=C1/[C@H](O[C@@H]2O[C@H](CO)[C@@H](O)[C@H](O)[C@H]2O)OC=C2C(=O)O[C@@H]3C[C@@H](C(C)CO)[C@H](COC(=O)C[C@H]21)[C@H]3C (some centres not stated),inactive,inactive,,
CC(=O)O[C@@H]1[C@@H](O)[C@H](C)O[C@@H](O[C@H]2[C@@H]3C=CO[C@@H](O[C@@H]4O[C@H](CO)[C@@H](O)[C@H](O)[C@H]4OC(C)=O)[C@@H]3[C@@]3(CO)O[C@@H]23)[C@@H]1OC(=O)/C=C/c1ccc(O)cc1,inactive,inactive,,
COc1ccc(-n2[nH]c3c(cnc4ccccc43)c2=O)cc1,inactive,inactive,,
COCCCc1sc(-c2ccccc2)nc1C(=O)Nc1ccccc1-c1nc2cc(CN3CCCC3)cnc2s1,inactive,inactive,,
CCCCCOC(=O)Nc1nc(=O)n(C2O[C@H](C)[C@@H](O)[C@H]2O)cc1F (some centres not stated),inactive,inactive,,
CC1(C)C[C@@H]2[C@H](C1)[C@@]1(C)C[C@]13C(O)OC[C@]3(O)[C@H]2O (some centres not stated),inactive,inactive,,
COc1cc(C)c(C(=O)O[C@@H]2[C@H](O)[C@@H](CO)O[C@H]2n2ccc(=O)[nH]c2=O)c(OC)c1,inactive,inactive,,
Nc1ncnc2c1C(=O)N(c1ccc(C3CCC(CC(=O)O)CC3)cc1)CCO2 (configuration not stated),inactive,inactive,,
COc1ccccc1Oc1c(NS(=O)(=O)c2ccc(C)cn2)nc(-c2ccncc2)nc1OC,inactive,inactive,,
CC(=O)OC[C@@]12C(=O)C[C@@H](C)[C@]3(C[C@@H](c4ccoc4)OC3=O)[C@H]1CC[C@H](OC(C)=O)[C@]21CO1,inactive,inactive,,
CCC12CCCN3CCc4c(n(c5ccccc45)C(O)C1)C32 (configuration not stated),inactive,inactive,,
CC1(C)CC[C@]2(C(=O)O[C@@H]3O[C@H](CO)[C@@H](O)[C@H](O)[C@H]3O)CC[C@]3(C)C(=CCC4[C@@]5(C)CC[C@H](O[C@@H]6O[C@H](C(=O)O)[C@@H](O)[C@H](O)[C@H]6OC6OC(CO)C(O)C(O)C6O)C(C)(C)C5CC[C@]43C)[C@@H]2C1 (some centres not stated),,,inactive [at 9.29 µM],inactive [at 9.29 µM]
C/C=C(/C)C(=O)OC1CC(C)(C)CC2C3=CCC4C5(C)CCC(OC6OC(C)C(OC7OC(C(=O)O)C(O)C(OC8OC(CO)C(O)C(O)C8OC8OC(CO)C(O)C(O)C8O)C7O)C(O)C6O)C(C)(C)C5CCC4(C)C3(C)C(OC(=O)/C=C/C=C/C=C/CCC)C(OC(C)=O)C12CO (configuration not stated),,,inactive [at 9.29 µM],inactive [at 9.29 µM]
CC1CCC2C(C)(C)[C@H](O)CC[C@]2(C)C12Cc1c(O)cc3c(c1O2)CN(C(CCC(=O)O)C(=O)O)C3=O (some centres not stated),inactive,inactive,,
CCOC(=O)C1=C(N)Oc2ccc(Cl)cc2C1C(C#N)C(=O)OCC (configuration not stated),inactive,inactive,,
Cn1cc(Nc2cnccc2C(=O)O)c2cccnc21,inactive,inactive,,
